Platelet DG rel: platelet dense granule release activity | human platelet-rich plasma, SFLLRN dense granule ATP release, luminescence | 300,000 tested, 0.22% active | inhibition, %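 (compounds screened at 7.5 µM in platelet-rich plasma)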 | AID 1663;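 active = mean replicate score, as percent of positive control, at or above 50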
TRAIL sens C8: sensitizes caspase-8 expressing cells to TRAIL. 360,000 tested, 1% active. inhibition (viability loss, TRAIL sensitization), % at 10 µM. NB7+C8 cells + TRAIL, ATPlite viability luminescence;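 active = compounds causing at least 50% loss of cell viability in the single-dose screen, relative to plate controls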
PPC-1+TRAIL kill: PPC-1 cancer cell killing with TRAIL present; PPC-1 cells + TRAIL, ATPLite viability luminescence; cell killing (% activity), % at 4 µM or 5 µM; 220,000 tested, 0.41% active; AID 1443;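 active = cell killing above 50% in the first pass at 4 µM, then a duplicate retest at 5 µM averaging 50% or more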
STAT1 inh: reduces IFN-gamma driven STAT1 reporter signal; NIH 3T3 STAT1-luciferase reporter, luminescence; inhibition, % at 5.5 µM; 200,000 tested, 0.35% active; AID 920;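 active = inhibition above a set limit, the mean inhibition across all tested compounds plus 3 SD, cut at about 34% in these data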
STAT3 blocker: reduces IL-6 driven STAT3 reporter signal | U3A cells, IL-6 STAT3-luciferase reporter, luminescence; host cell line lacks STAT1 | inhibition, % at 5.5 µM | 190,000 tested, 0.89% active;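 active = inhibition above the mean inhibition across all screened compounds plus 3 SD, cut at about 44% in these data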
Numbers stand for hits; - = inactive; . = no result given. Shown are actives, neighbours in structure and some others; about 1.6% of the full set was active somewhere.

SMILES	Platelet DG rel	TRAIL sens C8	PPC-1+TRAIL kill	STAT1 inh	STAT3 blocker
COc1ccc(C(C#N)CC(=O)c2ccc(OC)c(OCc3ccccc3)c2)cc1OC (centres undefined)	.	-	.	.	.
CCC(C)c1ccc(NC(=O)c2cccs2)cc1 (centres undefined)	-	60	-	-	-
O=C(NC(=S)N1CCN(c2ccc([N+](=O)[O-])cc2)CC1)c1ccccc1Cl	-	-	-	-	-
Cc1ccnc(NC(=O)c2sc3ccccc3c2Cl)c1	-	92	76	-	-
CCOC(=O)Cc1csc(NC(=O)/C=C/c2ccc(Cl)cc2)n1	-	55	-	.	.
O=C(Nc1ccc2ccccc2c1)c1cccc(F)c1	-	-	-	.	.
COc1ccc(C(=O)N/N=C/c2cccnc2)cc1	-	52	.	.	.
CCOc1ccc(CCN2C(=O)C(=O)N([C@@H](Cc3ccccc3)CN3CCC[C@H]3CN3C(=O)C(=O)NC[C@@H]3Cc3ccccc3)C[C@@H]2CC(C)C)cc1	.	-	.	.	.
COc1ccc(CN2C(=O)C(CC(=O)NCC3CCCCC3)CC(C(=O)N3CCOCC3)=C2C)cc1 (centres undefined)	.	-	.	.	.
O=C(Nc1ccc(C(=O)O)cc1)/C(=C\C=C\c1ccccc1)NC(=O)c1cccc(Br)c1	-	-	-	-	-
CSCCC(C(=O)NCc1ccccc1)n1c(-c2ccc3c(c2)CCO3)nc2ccccc21 (centres undefined)	.	-	.	.	.
O=C(CCl)N(c1ccc(Cl)cc1)c1c[nH]c2ccccc12	-	89	-	-	-
CCCCn1c(N)c(N(CCOC)C(=O)CSc2n[nH]c(-c3ccc(OC)cc3)n2)c(=O)[nH]c1=O	-	-	.	.	.
O=C(Cn1c2ccccc2c(=O)c2ccccc21)N/N=C/c1cc([N+](=O)[O-])ccc1N1CCCCCC1	-	60	-	-	-
CCCOCc1ccc(O)c2ncccc12	-	-	-	.	.
COC(=O)c1ccc(CSc2ccccc2NC(=S)Nc2cccc(SC)c2)o1	.	-	.	.	.
COCCNC(=O)c1cc(-c2ccc(-c3ccccc3)cc2)nc2ccccc12	-	56	.	.	.
CCCc1ccc(-c2cc(C(=O)Nc3ccc([N+](=O)[O-])cn3)c3ccccc3n2)cc1	-	51	-	-	-
COc1ccc(-c2cc(-c3cc(C)ccc3O)[nH]n2)cc1	-	-	-	-	-
O=S(=O)(NCc1cn2ccsc2n1)c1ccc(Oc2ccccc2)cc1	-	-	-	-	62
O=C(Nc1nnc(-c2ccc(F)cc2)s1)c1ccco1	-	-	.	.	.
Cc1ccc2[nH]c3c(N4CCCCCC4)ncnc3c2c1	-	.	-	36	68
Cc1cc(NC(=O)CCC2CCCCC2)no1	-	-	-	-	-
COCC(=O)OC1CCn2c1nc1c2C(=O)C(C)=C(NC(C)=O)C1=O (centres undefined)	.	69	.	.	.
Cc1cccc(NC(=O)/C=C/c2ccc(Cl)cc2)n1	-	69	-	-	-
SMILES	Platelet DG rel	TRAIL sens C8	PPC-1+TRAIL kill	STAT1 inh	STAT3 blocker
COC(=O)c1cc(CSc2nc3ccccc3c(=O)n2C)oc1C	-	-	.	.	.
O=C(Nc1cc2ccccc2oc1=O)c1ccccc1	-	55	-	76	96
COc1cccc(C=C2Cc3ccccc3C2=O)c1	.	-	.	.	.
CSc1cccc(NC(=O)c2cnn3ccccc23)c1	-	-	-	.	.
O=C(/C=C/c1ccc(F)cc1)NC(=S)Nc1ccccc1C(=O)NC1CCCCC1	-	59	-	-	-
O=C1C=C(Nc2ccccc2O)c2ccccc2C1=O	-	-	-	-	-
C=CCN1C(=O)/C(=C2/Sc3ccccc3N2C)SC1=Nc1c(C)n[nH]c1C	53	-	-	-	-
COc1ccc(NC(=O)CC2C(=O)Nc3ccccc3N2CC(=O)N2CCCC2)cc1 (centres undefined)	.	-	.	.	.
COc1ccc(C2=Nc3ccccc3N(C(=O)c3ccc4ncccc4c3)C2C(=O)NC(C)(C)C)cc1 (centres undefined)	.	-	.	.	.
CCN1CCCC1CNC(=O)c1ccc2c(c1)NC(=O)/C(=C\c1ccc(C)cc1)S2 (centres undefined)	-	79	.	.	.
O=C(Nc1nccs1)c1sc2ccccc2c1Cl	-	74	-	-	-
COc1ccc(C(=O)Nc2nnc(SCC(=O)NC3CC3)s2)cc1	-	78	.	.	.
CC(=O)OC(C(=O)n1nc(C)cc1C)c1ccccc1 (centres undefined)	-	-	-	-	-
O=C(Oc1c(CN2CCOCC2)cc(Cl)c2cccnc12)c1ccc(F)cc1	-	55	-	-	-
OC(c1ccc(Cl)c(Cl)c1)c1ncc(-c2ccccc2Cl)[nH]1 (centres undefined)	.	-	.	.	.
O=C(Cn1ncc(Cl)c(Cl)c1=O)Nc1ccc2c(c1)OCO2	.	94	.	.	.
COc1cc(C2Nc3ccccc3C(=O)N2c2ccc3c(c2)OCCO3)ccc1OCC(C)C (centres undefined)	-	55	-	-	-
Nc1ncccc1OCc1cccc(C(F)(F)F)c1	-	-	-	-	-
Cc1ccc(C(=O)COC(=O)c2cccc(NC(=O)c3ccc([N+](=O)[O-])cc3[N+](=O)[O-])c2)cc1	-	-	-	43	46
CCOC(=O)CSc1nc(NC#N)nc(N(CC)CC)n1	-	-	-	-	-
COc1ccc2cc3cc(C(=O)N4CCCCCC4)oc3nc2c1	-	50	.	.	.
CC(=O)Nc1ccc(S(=O)(=O)Nc2nc3ccccc3nc2Nc2ccc(O)c(C(=O)O)c2)cc1	-	-	.	.	.
Nc1c(N(C(=O)Nc2ccc(Cl)c(Cl)c2)C2CCCC2)c(=O)[nH]c(=O)n1Cc1ccccc1	-	63	-	-	-
O=C1C(N2CCOCC2)=C(n2nnc3ccccc32)C(=O)c2ccccc21	-	94	-	-	-
CC(C)NC(=O)C1(C)CN(S(C)(=O)=O)CC(=O)N1CCc1ccc(O)cc1 (centres undefined)	.	-	.	.	.
SMILES	Platelet DG rel	TRAIL sens C8	PPC-1+TRAIL kill	STAT1 inh	STAT3 blocker
CCCCCc1cc(=O)oc2c(C(CCN3CCCCC3)c3cc(OC)c(OC)c(OC)c3)c(OC)cc(OC)c12 (centres undefined)	-	67	-	.	.
Cc1nn(-c2ccccc2)c(Cl)c1C(=O)N1CCN(c2ncnc3c2cnn3-c2ccccc2)CC1	-	73	-	-	-
O=C(NCC1CCCO1)c1cn(Cc2ccccc2)nc1-c1ccc(Cl)cc1 (centres undefined)	.	-	.	.	.
Cc1cccc(/C=C\c2nc3ccccc3c(=O)[nH]2)c1	-	58	-	-	-
Cc1nn(-c2ccccc2)c2nc(N)c(C#N)c(-c3ccc(F)cc3)c12	-	58	-	-	-
COCCNC(=O)C1(C)CCCN(Cc2cc3ccccc3o2)C1 (centres undefined)	.	-	.	.	.
CCN(CC(=O)N1CCc2ccccc2C1)S(=O)(=O)c1ccc2ccccc2c1	-	55	-	-	-
Cc1ccc2cc(NC(=O)c3ccccc3)ccc2n1	-	58	.	.	.
C[C@@H]1CCCCO[C@H](CN(C)C(=O)C2CCCCC2)[C@@H](C)CN([C@H](C)CO)C(=O)c2cc(N(C)C)ccc2O1	.	-	.	.	.
COc1ccc(-c2cc(C(=O)Nc3ccc(C)c(C)c3)no2)cc1	-	-	.	.	.
COC(=O)c1cccc(NC(=O)/C=C/c2ccc([N+](=O)[O-])cc2)c1	-	71	-	-	-
Cc1ccc(/C=N/NC(=O)c2nn(C)cc2Cl)cc1	53	68	-	-	-
CCOc1ccccc1-n1nnnc1SCC(=O)N(C)C1CCS(=O)(=O)C1 (centres undefined)	.	-	.	.	.
Cc1ccc(C(=O)c2c(C)oc3c2C(=O)C(=O)c2ccccc2-3)cc1	-	97	-	-	-
O=C(Nc1ccccc1Cl)c1cc(C2CCCCN2C(=O)CCCc2ccccc2)on1 (centres undefined)	.	-	.	.	.
C/C(=N\NC(=O)c1ccncc1)c1cccs1	-	-	-	-	-
Nc1nc(N)nc(-c2ccc(Cl)c(Cl)c2)n1	.	-	.	.	.
